The record followed here is PubChem BioAssay (EPA / NIEHS).

A short description of assay [1]: ATG_M_19_XSP1: Attagene TRANS-FACTORIAL Multi-Species (XSP1) HepG2 Assay for M19 Transcription Factor (Internal Marker) (AID 2283798). The gist of the method: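 HepG2 cells transiently transfected with multiplexed GAL4-UAS reporter units, dosed 24 h with 3 nM 6-alpha-fluorotestosterone present for partial AR stimulation. Reporter mRNA measured by RT-PCR with capillary electrophoresis; gain-of-signal fitted relative to DMSO.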

Assay [2] deals with zebrafish Peroxisome Proliferator-activated Receptor gamma (PPARg), gene 557037. Briefly: ATG_zfPPARg_XSP1: Attagene TRANS-FACTORIAL Multi-Species (XSP1) HepG2 Assay for zebrafish Peroxisome Proliferator-activated Receptor gamma (PPARg) (AID 2283801). The gist of the method:
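HepG2 cells transiently transfected with GAL4-UAS reporter units including a zebrafish PPARg–GAL4 chimera, dosed 24 h with 3 nM 6-alpha-fluorotestosterone present. Reporter mRNA quantified by RT-PCR, FAM labelling, HpaI digestion and capillary electrophoresis; induction versus DMSO.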

For assay [3], the target named is frog Thyroid hormone Receptor alpha (TRa), thra-a (gene 397942) (UniProt P15204). Briefly: ATG_frTRa_XSP1: Attagene TRANS-FACTORIAL Multi-Species (XSP1) HepG2 Assay for frog Thyroid hormone Receptor alpha (TRa) (AID 2283804). The gist of the method: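 HepG2 cells transiently transfected with frog TRa-GAL4 chimeric reporter units, dosed 24 hr with 3 nM 6-alpha-fluorotestosterone present; reporter mRNA quantified by RT-PCR, fluorescent labelling and capillary electrophoresis, gain of signal versus DMSO.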
frog Thyroid hormone Receptor alpha (TRa), thra-a (gene 397942), sequence (P15204 whole entry, looked up, the tested form may be a part): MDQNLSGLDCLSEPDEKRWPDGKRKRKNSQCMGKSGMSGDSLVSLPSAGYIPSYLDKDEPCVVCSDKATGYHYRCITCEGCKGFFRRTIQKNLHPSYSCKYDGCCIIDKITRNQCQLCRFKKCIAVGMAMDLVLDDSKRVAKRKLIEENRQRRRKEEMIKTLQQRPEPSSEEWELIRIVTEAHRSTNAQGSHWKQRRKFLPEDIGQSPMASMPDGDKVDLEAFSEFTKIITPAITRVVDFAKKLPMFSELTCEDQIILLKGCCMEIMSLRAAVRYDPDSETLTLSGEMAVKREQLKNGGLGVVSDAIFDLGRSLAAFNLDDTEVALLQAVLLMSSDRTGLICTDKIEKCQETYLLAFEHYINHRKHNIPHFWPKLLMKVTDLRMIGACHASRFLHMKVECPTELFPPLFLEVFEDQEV

The nature of assay [4]: ATG_M_32_XSP1: Attagene TRANS-FACTORIAL Multi-Species (XSP1) HepG2 Assay for M32 Transcription Factor (Internal Marker) (AID 2283799). The procedure, abridged: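 HepG2 cells transiently transfected with multi-species TRANS reporter units, dosed 24 h with 3 nM 6-alpha-fluorotestosterone present. Internal-marker reporter mRNA quantified by RT-PCR and capillary electrophoresis; positive-direction fit versus DMSO.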

For assay [5], the target named is mouse Peroxisome Proliferator-activated Receptor gamma (PPARg), Pparg (gene 19016) (UniProt P37238). Briefly: ATG_mPPARg_XSP1: Attagene TRANS-FACTORIAL Multi-Species (XSP1) HepG2 Assay for mouse Peroxisome Proliferator-activated Receptor gamma (PPARg) (AID 2283802). The gist of the method: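 HepG2 cells transiently transfected with GAL4-UAS reporter units driven by mouse PPARg–GAL4 chimera; 3 nM 6-alpha-fluorotestosterone present. After 24 h dosing, reporter mRNA quantified by RT-PCR, fluorescent labelling and capillary electrophoresis; gain of signal versus DMSO.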
mouse Peroxisome Proliferator-activated Receptor gamma (PPARg), Pparg (gene 19016), sequence (P37238 whole entry, looked up, the tested form may be a part): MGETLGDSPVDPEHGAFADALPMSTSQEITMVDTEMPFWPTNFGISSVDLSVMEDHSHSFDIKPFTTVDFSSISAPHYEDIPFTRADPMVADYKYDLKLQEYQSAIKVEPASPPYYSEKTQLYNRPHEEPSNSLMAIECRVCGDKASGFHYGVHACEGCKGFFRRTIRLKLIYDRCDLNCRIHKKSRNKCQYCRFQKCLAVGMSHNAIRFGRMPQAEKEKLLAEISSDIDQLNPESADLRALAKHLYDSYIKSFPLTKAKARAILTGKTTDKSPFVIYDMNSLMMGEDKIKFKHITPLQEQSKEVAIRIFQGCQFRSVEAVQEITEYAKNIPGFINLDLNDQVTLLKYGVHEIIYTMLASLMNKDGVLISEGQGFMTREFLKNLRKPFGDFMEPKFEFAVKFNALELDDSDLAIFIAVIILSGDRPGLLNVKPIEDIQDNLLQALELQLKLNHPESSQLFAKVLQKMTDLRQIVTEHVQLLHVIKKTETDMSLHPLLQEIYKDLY

The target of assay [6] is Nuclear receptor subfamily 1 group I member 2 (Mus musculus) (UniProt O54915). The experiment in a line: ATG_mPXR_XSP1: Attagene TRANS-FACTORIAL Multi-Species (XSP1) HepG2 Assay for mouse Pregnane X Receptor (PXR) (AID 2283803). The gist of the method:
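Transiently transfected HepG2 cells expressing a receptor-Gal4 chimera drive a GAL4-UAS reporter; 3 nM 6-alpha-fluorotestosterone included. Reporter mRNA read 24 h post-dose by RT-PCR and capillary electrophoresis; gain of signal relative to DMSO.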

The target in assay [7] is GAL4 Transcription Factor (Internal Marker), GAL4 (gene 855828) (UniProt P04386). Briefly: ATG_GAL4_XSP1: Attagene TRANS-FACTORIAL Multi-Species (XSP1) HepG2 Assay for GAL4 Transcription Factor (Internal Marker) (AID 2283789). As for the experimental part:
(§1) ATG_XSP1_multi-species_TRANS is a cell-based, multiplexed assay created by modifying the existing Attagene TRANS-FACTORIAL system to include a panel of nuclear receptors from some or all the following species: human (Homo sapiens), mouse (Mus musculus), frog (Xenopus laevis), zebrafish (Danio rerio), chicken (Gallus gallus), and turtle (Chrysemys picta). The ECOTOX-FACTORIAL format uses HepG2, a human liver cell line, with measurements taken at 24 hours after chemical dosing in a 24-well plate. Xsp1 included 3 nM 6-alpha-fluorotestosterone to partially stimulate the androgen receptor.ATG_GAL4_XSP1 is one of 29 assay components measured or calculated from the ATG_XSP1_multi-species_TRANS assay. It is designed to make measurements of mRNA induction, a form of inducible reporter, as detected with fluorescence intensity signals by Reverse transcription polymerase chain reaction (RT-PCR) and Capillary electrophoresis technology.This assay endpoint, ATG_GAL4_XSP1, was analyzed in the positive analysis fitting direction relative to DMSO as the negative control and baseline of activity. […] Furthermore, this assay endpoint can be referred to as a secondary readout, because this assay has produced multiple assay endpoints where this one serves a background control function. […]

Assay [8] can be described thus: ATG_M_06_XSP1: Attagene TRANS-FACTORIAL Multi-Species (XSP1) HepG2 Assay for M06 Transcription Factor (Internal Marker) (AID 2283790). The procedure, abridged: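 Transfected HepG2 multi-reporter system treated 24 h in the presence of 3 nM 6-alpha-fluorotestosterone. The M06 internal marker transcript was quantified by RT-PCR with capillary electrophoresis as a background control, and gain of signal was scored versus DMSO.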

The nature of assay [9]: ATG_M_61_XSP1: Attagene TRANS-FACTORIAL Multi-Species (XSP1) HepG2 Assay for M61 Transcription Factor (Internal Marker) (AID 2283797). The procedure: as §1, with “receptor.ATG_M_61_XSP1” for “receptor.ATG_GAL4_XSP1”, “ATG_M_61_XSP1,” for “ATG_GAL4_XSP1,”
For assay [10], the target named is Peroxisome proliferator-activated receptor gamma (Homo sapiens) (UniProt P37231). The experiment in a line: ATG_hPPARg_XSP1: Attagene TRANS-FACTORIAL Multi-Species (XSP1) HepG2 Assay for human Peroxisome Proliferator-activated Receptor gamma (PPARg) (AID 2283800). The procedure, abridged: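 HepG2 cells transiently transfected with GAL4-UAS reporter units carrying chimeric NR-Gal4 proteins; 3 nM 6-alpha-fluorotestosterone present. After 24 h dosing, reporter mRNA quantified by RT-PCR and capillary electrophoresis; gain of signal relative to DMSO.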
Peroxisome proliferator-activated receptor gamma (Homo sapiens), sequence (P37231 whole entry, looked up, the tested form may be a part): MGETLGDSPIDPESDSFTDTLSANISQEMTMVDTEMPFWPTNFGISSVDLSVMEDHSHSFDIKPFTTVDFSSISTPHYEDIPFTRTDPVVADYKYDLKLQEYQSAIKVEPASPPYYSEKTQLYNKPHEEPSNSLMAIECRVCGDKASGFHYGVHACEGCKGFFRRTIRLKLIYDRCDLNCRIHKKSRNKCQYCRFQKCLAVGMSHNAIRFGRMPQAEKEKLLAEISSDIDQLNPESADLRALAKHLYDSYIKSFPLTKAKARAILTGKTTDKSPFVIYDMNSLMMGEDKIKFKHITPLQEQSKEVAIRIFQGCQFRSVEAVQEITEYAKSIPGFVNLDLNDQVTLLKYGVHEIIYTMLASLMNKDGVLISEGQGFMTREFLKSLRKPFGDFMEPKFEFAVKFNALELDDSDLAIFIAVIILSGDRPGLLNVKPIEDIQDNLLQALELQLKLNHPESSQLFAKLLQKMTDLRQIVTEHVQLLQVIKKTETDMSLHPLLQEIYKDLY

Results filed as inconclusive are left out. Active and inactive are the calls of the source. The calls were made as follows: active = hit-call score of the fitted dose curve at least 0.9, where 1 is the maximum; inconclusive = response in the unintended direction; inactive = score below 0.9.

Nuclear receptor subfamily 1 group I member 2 (Mus musculus), sequence (O54915 whole entry, looked up, the tested form may be a part): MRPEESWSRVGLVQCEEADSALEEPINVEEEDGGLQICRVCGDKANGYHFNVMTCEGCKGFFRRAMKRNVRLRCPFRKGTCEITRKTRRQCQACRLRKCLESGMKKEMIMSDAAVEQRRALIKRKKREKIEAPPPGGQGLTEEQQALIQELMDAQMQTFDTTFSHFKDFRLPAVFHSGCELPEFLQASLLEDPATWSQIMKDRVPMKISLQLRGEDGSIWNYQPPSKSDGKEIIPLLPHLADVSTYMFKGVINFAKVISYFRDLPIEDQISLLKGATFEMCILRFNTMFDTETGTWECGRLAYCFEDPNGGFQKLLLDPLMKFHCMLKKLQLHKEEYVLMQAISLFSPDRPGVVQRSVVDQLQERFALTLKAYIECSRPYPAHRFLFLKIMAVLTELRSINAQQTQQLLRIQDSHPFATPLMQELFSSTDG
GAL4 Transcription Factor (Internal Marker), GAL4 (gene 855828), sequence (P04386 whole entry, looked up, the tested form may be a part): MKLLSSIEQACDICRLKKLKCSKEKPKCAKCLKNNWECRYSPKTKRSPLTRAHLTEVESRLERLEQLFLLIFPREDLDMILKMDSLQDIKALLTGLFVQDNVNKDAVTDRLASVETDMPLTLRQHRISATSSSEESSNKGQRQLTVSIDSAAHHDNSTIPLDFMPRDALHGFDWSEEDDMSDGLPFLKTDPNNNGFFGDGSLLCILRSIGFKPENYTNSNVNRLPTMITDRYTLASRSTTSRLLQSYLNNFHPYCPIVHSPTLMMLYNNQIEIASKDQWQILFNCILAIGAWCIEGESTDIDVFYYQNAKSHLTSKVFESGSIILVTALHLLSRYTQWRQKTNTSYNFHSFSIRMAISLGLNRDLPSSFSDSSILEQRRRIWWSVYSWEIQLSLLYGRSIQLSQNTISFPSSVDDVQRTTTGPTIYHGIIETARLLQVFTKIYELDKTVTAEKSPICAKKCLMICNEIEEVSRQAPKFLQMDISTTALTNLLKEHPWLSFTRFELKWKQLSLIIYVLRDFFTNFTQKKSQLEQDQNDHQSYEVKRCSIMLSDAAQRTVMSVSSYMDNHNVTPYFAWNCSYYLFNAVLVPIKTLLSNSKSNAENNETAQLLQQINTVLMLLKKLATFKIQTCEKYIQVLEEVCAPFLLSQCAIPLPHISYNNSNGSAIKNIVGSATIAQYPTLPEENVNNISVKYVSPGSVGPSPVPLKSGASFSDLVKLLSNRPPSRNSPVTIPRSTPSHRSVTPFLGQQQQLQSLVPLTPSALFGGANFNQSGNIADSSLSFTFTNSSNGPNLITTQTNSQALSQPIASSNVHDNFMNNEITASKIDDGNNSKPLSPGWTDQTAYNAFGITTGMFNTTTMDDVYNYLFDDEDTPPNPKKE

`CCC[CH2][Sn]([Cl])([CH2]CCC)[CH2]CCC`: the outcome in assay [1], in [2] and in assay [3] was inactive.
As usually defined, the AC50 is the concentration giving half of the maximal activity seen. `CCCCOC(=O)c1ccccc1C(=O)OCc1ccccc1`: the result in assay [1], in [4] and in [2] was inactive. Further, the AC50 in assay [5] is 9.86 µM (active); in [6], 3.81 µM (active).
For `Clc1ccc(C(c2ccc(Cl)cc2)C(Cl)(Cl)Cl)cc1`, the call in assay [1], in assay [4] and in assay [3] was inactive. Moreover, the AC50 is 100 µM (active) in assay [2], 67.5 µM (active) in assay [5] and 2.67 µM (active) in [6].
`CCCCCOC(=O)c1ccccc1C(=O)OCCCCC`: the outcome in assay [7], in assay [8], in assay [9], in assay [4] and in assay [2] was inactive. Moreover, the AC50 is 31.9 µM (active) in assay [10], 37.6 µM (active) in [5] and 5.96 µM (active) in [6].
With `Clc1ccc(C(c2ccc(Cl)cc2)C(Cl)Cl)cc1`, the molecule was called inactive in assay [7], in [1], in assay [4] and in assay [2]. The results for the AC50 in assay [5] and in assay [6] were 50.3 µM (active) and 24.6 µM (active), respectively.
Consider `C[C@]12C=CC3=C4CCC(=O)C=C4CC[C@H]3[C@@H]1CC[C@@H]2O`, for which the result in assay [1], in [4] and in assay [3] was inactive.
